Shown are actives, neighbours in structure and some others; about 6% of the full set was active somewhere.
D1 antag: blocks dopamine activation of the human D1 receptor; hit rate 3.2% among 360,000; HEK293 TREx D1 cells, calcium flux, dopamine EC80; stronger effect = lower value; P21728; activity change, negative = inhibition, % at 10 µM; in the data active = activity change below about -30%; also: % is scaled to controls: 0 for no effect and ±100 for the full control effect
Target sequence (P21728 whole entry, looked up): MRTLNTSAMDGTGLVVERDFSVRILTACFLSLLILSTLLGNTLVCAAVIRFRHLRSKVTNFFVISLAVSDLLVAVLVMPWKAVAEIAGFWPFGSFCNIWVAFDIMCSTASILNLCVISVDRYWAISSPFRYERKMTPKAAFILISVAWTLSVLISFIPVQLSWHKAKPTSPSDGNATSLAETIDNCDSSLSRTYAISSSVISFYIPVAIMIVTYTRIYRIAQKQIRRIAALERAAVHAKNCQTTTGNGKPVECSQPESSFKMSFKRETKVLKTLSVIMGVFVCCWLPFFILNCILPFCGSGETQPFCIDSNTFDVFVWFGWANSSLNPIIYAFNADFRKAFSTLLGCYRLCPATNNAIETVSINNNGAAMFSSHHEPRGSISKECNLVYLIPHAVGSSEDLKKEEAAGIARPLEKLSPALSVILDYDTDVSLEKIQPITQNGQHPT
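Cells carrying a force-coupled, tetracycline-inducible human D1 receptor report calcium flux. Each well gets a 10 s baseline, compound with 180 s monitoring, then an EC80 dopamine stimulus with a second 180 s kinetic read.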
D3 ag: D3 dopamine receptor (human) agonism; max activation, %; D3R DiscoveRx beta-arrestin cells, luminescence, 90 min; hit rate 0.58% among 410,000; in the data active = max activation above about 30%; also: 0% is about no effect
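Cells at 1500/well, incubated overnight, then treated with pinned compounds (dopamine as control) for 90 min at 37 degrees C. DiscoveRx reagent added for 30 - 60 minutes at room temperature; luminescence read.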
DRD3 antagonist: antagonists of human D3 dopamine receptor; D3R cells, DiscoveRx beta-arrestin luminescence, antagonist mode; stronger effect = lower value; hit rate 2.5% among 360,000; max response, negative = inhibition, %; in the data active = max response below about -50%; also: % is scaled to controls: 0 for no effect and ±100 for the full control effect
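Cells expressing the human receptor were seeded at 1500 cells/well, incubated overnight at 37 degrees C in 5% CO2, then exposed to library compounds with dopamine controls for 90 minutes at 37 degrees C before luminescent detection.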
D1 PAM: human D1 dopamine receptor positive modulation | HEK293 TREx D1 cells, calcium flux, dopamine EC20 potentiation | hit rate 0.036% among 360,000 | P21728 | potentiation, % at 10 µM | AID 504651; in the data active = potentiation above about 30%; also: 0% is about no effect
D1 agonist: agonists of human D1 dopamine receptor; activation, % at 2 µM; HEK293 T-REx D1 cells, calcium flux, agonist mode; hit rate 1% among 360,000; P21728; in the data active = activation above about 30%; also: 0% is about no effect
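Inducible HEK293 T-REx D1 cells, force-coupled to calcium signalling, were plated at 4000 cells/well with tetracycline and held overnight at 30 C. After no-wash calcium dye loading, compound-evoked calcium rise over 180 s flagged agonists.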
Active calls of the source: *; ? = inconclusive; · = no result shown.

SMILES | D1 antag | D3 ag | DRD3 antagonist | D1 PAM | D1 agonist
OCCNCc1c(OCc2ccc(Cl)cc2)ccc2ccccc12 | -38* | -14 | ? | -12 | 160*
O=C(CSC1=Nc2ccccc2C2CC=NN12)Nc1ccc2c(c1)OCO2 (centres undefined) | 8 | -16 | -50* | 3 | 3
CCc1ccc(C(=O)NC(=S)NCc2cccnc2)cc1 | -35* | -5 | 3 | -9 | 3
COCCCNC(=O)C1CCN(c2nc3ccc(Cl)cc3[nH]2)CC1 | -8 | -5 | · | -3 | 0
CCOc1cccc(-c2c(C(=O)N/N=C/c3ccsc3)nnn2-c2nonc2N)c1 | 45 | 7 | -22 | 30 | 72*
Cc1cccc(N2CCN(C(=O)C3CCCN(S(=O)(=O)c4c(C)noc4C)C3)CC2)c1C (centres undefined) | · | 67* | -6 | · | ·
CC(=O)c1cccc(NC(=O)Cc2ccc(NC(=O)N3CCCCc4ccccc43)cc2)c1 | -6 | -2 | · | -4 | 3
CCCC(=O)NCC(c1ccc2c(c1)OCO2)N1CCN(c2ccccc2)CC1 (centres undefined) | 7 | -21 | · | -4 | 4
Cc1cc(C)c(O)c(NC(=S)NC(=O)Cc2ccccc2)c1 | -11 | 8 | 2 | 2 | 33*
COc1ccc(CCNC2CCC(c3ccccc3)CC2)cc1 (centres undefined) | -15 | -8 | -65* | -5 | 19
COc1ccc(CNC(=O)CSc2nnc3nc(C)cc(C)n23)cc1OC | -7 | -6 | -4 | -12 | 1
CCCCNc1c(-c2ccc(SC(C)CC)c(OC)c2)nc2ccc(C)cn12 (centres undefined) | -24 | 55* | 66 | -4 | 3
COC(=O)c1c(C)oc2ccc(N(C(=O)c3ccncc3)S(=O)(=O)c3ccc(OC)cc3)cc12 | -48* | 6 | · | -4 | 0
CCOc1ccc(CNS(=O)(=O)c2cc(CN3C(=O)c4cccnc4C3=O)ccc2OC)cc1 | -54* | 1 | -8 | 3 | -1
CCOc1ccc(S(=O)(=O)N(CC(=O)N2CCc3ccccc32)Cc2ccco2)cc1 | -5 | -1 | -66* | -6 | 4
CS(=O)c1nc(-c2ccc(Br)cc2)cc(-c2ccccc2)c1C#N (centres undefined) | -27 | -3 | -56* | -6 | 2
CN(C)S(=O)(=O)c1ccc(S(=O)(=O)Nc2ccc3c(c2)oc2ccccc23)cc1 | -5 | 11 | 11 | 2 | -2
CCn1nc(-c2ccccc2)c(-c2ccccc2)c(C(=O)Nc2ccccc2C#N)c1=O | -2 | 13 | · | 2 | 2
COC(=O)CN1C(=O)CSc2ccc(S(=O)(=O)Nc3cccc(C)c3)cc21 | -4 | 8 | · | 0 | 1
COc1ccc(CC(C)N2CCN(c3ccccc3OC)CC2)cc1OC (centres undefined) | 0 | -37 | -93* | -8 | 5
COc1ccc(CCNc2ncnc3c2c(-c2ccccc2)cn3-c2cccc(Cl)c2)cc1OC | 11 | 11 | · | -2 | 4
Cc1ccccc1CNC(=O)c1cc2cc(S(=O)(=O)N3CCCCC3)ccc2n1C | 7 | 11 | · | -3 | 7
O=C(Cc1ccccc1F)Nc1cccc2cccnc12 | 5 | 3 | 0 | -1 | -1
COc1ccc(-c2cn3cccnc3n2)cc1NC(=O)c1c(F)cccc1F | -35* | 0 | · | -3 | -1
CCOC(=O)c1sc(=S)n(C)c1N | -33* | -1 | -19 | -7 | 2
SMILES | D1 antag | D3 ag | DRD3 antagonist | D1 PAM | D1 agonist
Cc1nnsc1-c1onc(C)c1C(=O)Nc1cc(Cl)cc(Cl)c1 | -34* | 2 | 20 | -12 | 9
Cn1c(CCCNC(=O)c2ccccc2)nc2ccccc21 | -20 | 0 | -54* | -12 | -4
COc1ccc(OCc2cc(C(=O)NCc3nc(C)cs3)no2)c(Cl)c1 | -35* | 2 | 9 | 8 | 17
CCOc1ccc(NC(=O)c2oc3ccccc3c2NC(=O)Cc2ccc(F)cc2)cc1 | 10 | 1 | · | 2 | 0
Cc1cc2c(s1)c1cnn(Cc3ccc(S(C)(=O)=O)cc3)c(=O)c1n2C | -2 | · | · | 13 | 7
O=C(Nc1ccc(OC(F)(F)F)cc1)C1CC(c2ccc(F)cc2)=NO1 (centres undefined) | -35* | 6 | 5 | -3 | 8
CC1CC(C)CN(C(=O)C2CCN(S(=O)(=O)c3ccc4c(c3)CC(C)N4C(=O)C3CC3)CC2)C1 (centres undefined) | -45* | -2 | 14 | -11 | -1
CC(C)(C)c1ccc(C(=O)CC(=O)c2cc(Cl)ccc2O)cc1 | -4 | -5 | -57* | -4 | -1
CCNC(=S)NNC(=O)c1cc(-c2ccccc2C)nc2ccccc12 | -11 | -12 | -7 | 5 | 1
CCOC(=O)c1c(-c2ccc(C)cc2C)csc1NC(=O)c1ccccc1Cl | 10 | -14 | · | -1 | -1
Cc1ccc(Cl)cc1-n1nnc(-c2nc(-c3ccc4c(c3)OCO4)no2)c1C | -12 | -16 | · | 0 | 6
CC1=C(C(=O)Nc2cccnc2)C(c2cccc(O)c2)n2nc(SCc3ccccc3)nc2N1 (centres undefined) | -2 | 8 | · | -5 | 1
COc1ccc(C(=O)Nc2nc(N3C(=O)c4ccccc4C3=O)n(-c3ccccc3)n2)cc1 | 9 | -6 | -91* | 1 | 1
Cn1c(=O)n(CC(=O)O)c(=O)c2c1nc1n2CCCN1c1ccc(Cl)cc1 | -14 | -10 | · | 1 | 0
COc1ccc(N2CCN(CC(=O)Nc3nc(C)cs3)CC2)cc1 | -41* | -10 | -29 | -1 | 2
Cn1c(-c2ccc(N)cc2)nc2ccccc21 | 11 | 1 | 12 | 6 | -1
COc1cccc(C(=O)N2c3ccc(C)cc3C(C)(c3ccccc3)CC2(C)C)c1 (centres undefined) | 11 | -5 | · | 0 | 0
CN1CCN(C(CNC(=O)c2c(F)cccc2F)c2ccc3c(c2)OCO3)CC1 (centres undefined) | 9 | 3 | · | -1 | 2
COc1cc(/C=N\NC(=O)c2ccc(-c3ccccc3)cc2)cc(OC)c1O | -31* | 2 | 11 | -3 | 0
Cc1c(Cl)cccc1N1CCn2c1nc1c2c(=O)n(CC(=O)O)c(=O)n1C | -3 | -7 | · | -3 | -1
Cc1nn(C)c(Cl)c1CN1CCCC(CO)(Cc2cccc(Cl)c2)C1 (centres undefined) | -33* | 4 | 11 | -4 | 11
COc1cc([N+](=O)[O-])cc(/C=C2/SC(=S)N(Cc3ccccc3)C2=O)c1O | -3 | 2 | 14 | 0 | 110*
CC1CCN(S(=O)(=O)c2nnc(NC(=O)c3cccc(Br)c3)s2)CC1 | 10 | -6 | · | 0 | 1
CCOC(=O)c1sc(NC(=S)NC(=O)C2CCCC2)cc1C | 6 | 9 | 7 | 9 | 2
